# The list is not random: actives were taken first. Their share in the collection is about 0.5%.
# E coli growth-1 – E. coli V3065 growth inhibition, primary screen, counter-screen for AddAB inhibitor project, absorbance, OD600 | AID 449728, 2010 | 0.27% of 330,000 active | 18 h | inhibition, % at 11.9 µM;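 active = inhibition above the campaign's mean inhibition across all tested compounds plus 3 SD, cut at about 9.9% in these data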;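 note: uninfected addAB+ strain grown without phage in ampicillin broth; 0% = DMSO wells and 100% = ciprofloxacin 0.95 µg/ml wells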
# E coli growth-2 – E. coli growth inhibition, primary screen, OD600. Escherichia coli growth, 23 h; active compounds read low. OD600 absorbance (test concentration not listed). 0.21% of 330,000 active. AID 1053175, 2014;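 active = OD600 absorbance below the run mean of sample wells minus 3.6 SD, in any replicate, cut at about 0.56 in these data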
# AddAB inh – growth inhibition of E. coli expressing H. pylori AddAB, primary screen, AddAB inhibitor project, absorbance; inhibition, % at 11.9 µM; 0.29% of 330,000 active; in the data active = inhibition above about 12%;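 note: 0% = vehicle wells of infected cells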
# phage Ecoli inh – growth loss of phage-infected E. coli, primary screen, RecBCD inhibitor project, absorbance, with phage, HTS; inhibition, % at 11.9 µM; 0.26% of 360,000 active; in the data active = inhibition above about 11%
# Tat export inh – E. coli Tat export inhibitors, primary screen, MC4100, TorA-mCherry reporter, fluorescence, single point | 0.036% of 340,000 active | inhibition, % at 10 µM;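 active = mean replicate inhibition at least 50% and at least half of replicates individually reaching 50%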;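 note: exported cargo escapes ClpAP degradation while cytoplasmic cargo is degraded and loses fluorescence; 0% = median of neutral control wells and 100% = median of NaSCN control wells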
# AddAB conf – growth loss of phage-infected E. coli expressing H. pylori AddAB, confirmation, AddAB inhibitor project, absorbance, E. coli V3065, T4 phage, triplicate; shares compounds with AddAB inh; 64% of 880 active; AID 488942, 2010; OD; T4 phage with gene 2 nonsense mutations; inhibition, % at 11.9 µM;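 active = mean inhibition above a set limit taken from the earlier primary screen, cut at about 13% in these data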;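 note: higher means less bacterial growth since AddAB block lets phage replicate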
# RecBCD counter – growth loss of RecBCD+ E. coli with mutant T4 phage, counter-screen for AddAB inhibitor project, absorbance, V66 E. coli. AID 488955, 2010. inhibition, % at 11.9 µM. shares compounds with AddAB inh. 73% of 880 active. OD growth;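 active = mean inhibition above the mean of solvent-only control wells plus 3 SD, cut at about 4% in these data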;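 note: optical density read after an 18 h incubation at 37 °C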
# bact viab count – bacterial viability inhibition counter-screen, confirmation, counter-screen for AddAB inhibitor project, absorbance; 35% of 880 active; absorbance (AddAB counterscreen); shares compounds with AddAB inh; inhibition, % at 11.9 µM; in the data active = inhibition above about 25%
# Active calls of the source: *; . = no result given.
SMILES,E coli growth-1,E coli growth-2,AddAB inh,phage Ecoli inh,Tat export inh,AddAB conf,RecBCD counter,bact viab count
CCOc1ccc(C(=O)/C=C/c2ccc(OC)c(OC)c2)cc1,-0.9,0.684,1.2,0.9,4.4,.,.,.
Cc1cnn(-c2cc(NN=Cc3ccccc3F)ncn2)c1,.,0.748,.,.,.,.,.,.
CCn1nnc(NC(=O)c2ccc([N+](=O)[O-])o2)n1,10.8*,0.561,18.8*,7.4,-11.1,61.3*,6.5*,11.6
O=[N+]([O-])c1ccc(C(O)C(CO)NC(=S)Nc2ccccc2)cc1 (stereo not drawn),2.6,0.687,0.8,1.9,1.0,.,.,.
COc1ccc(OC)c(C2CC(=O)C(C)C(c3cc(OC)ccc3OC)N2)c1 (stereo not drawn),11.3*,0.691,13.1*,2.2,4.1,-3.9,-1.4,-0.3
CCOC(=O)N/N=C(/C)c1ccc([N+](=O)[O-])o1,29.5*,.,31.8*,7.7,-13.7,100.8*,12.5*,39.3*
O=C(NN=Cc1cccc(Oc2ccccc2)c1)c1ccc(O)cc1O,.,0.697,.,.,.,.,.,.
O=C(NCc1nc2ccccc2[nH]1)C1=CC(c2ccc(Br)cc2)CC(OCCCCO)O1 (stereo not drawn),.,0.685,.,.,.,.,.,.
CC(C)c1ccc(NC(=S)NC2CCCCCC2)cc1,86.5*,0.701,97.7*,0.6,-4.5,-3.6,0.8,0.9
COc1ccc(NC(=O)c2cccc(Cn3cc(Br)c([N+](=O)[O-])n3)c2)c(C)c1,-1.6,0.642,1.7,2.0,-17.6,.,.,.
CCn1nc(C(=O)NC(CCSC)c2nc3ccccc3[nH]2)c2ccccc2c1=O (stereo not drawn),.,0.706,.,.,.,.,.,.
Cc1cccc(-n2ncc3c(N4CCC5(CC4)OCCO5)ncnc32)c1,4.6,0.736,31.6*,1.8,-3.5,3.1,-0.1,-0.6
C=CCCCCCCCCC(=O)N1CCN(c2cc3c(cc2F)c(=O)c(C(=O)O)cn3CC)CC1,35.3*,0.304*,41.2*,3.4,7.8,98.1*,4.0*,71.6*
Cc1cc2cc(CNS(=O)(=O)N(C)C)ccc2[nH]1,26.1*,0.785,34.4*,2.4,2.4,-1.1,-0.9,-2.9
CCn1cc(C(=O)O)c(=O)c2cnc(N3CCN(C(=S)Nc4ccccc4)CC3)nc21,49.7*,0.444*,98.0*,1.4,-2.7,4.9,0.9,1.2
O=C1NCCO1,101.4*,.,100.2*,3.6,-0.5,0.4,-0.5,-3.0
O=c1c(C=NN2CCOCC2)c(C(F)(F)F)[nH]n1-c1ccccc1,.,0.698,.,.,.,.,.,.
CCN(CC)C(=O)C(=Cc1cccc([N+](=O)[O-])c1)NC(=O)c1ccco1,.,0.707,.,.,.,.,.,.
COc1ccc(NC(=O)Nc2ccc(F)cc2F)c(C)c1,0.1,0.697,0.8,2.1,-6.3,.,.,.
O=C(Nc1ccc(Cl)cc1)ON=C1CCCC1,8.6,0.66,23.0*,4.3,-7.9,-1.6,0.8,-2.0
CN(Cc1nc(Cc2ccccc2F)no1)CC1(N2CCOCC2)CCCCC1,-1.6,0.652,4.3,2.5,8.6,.,.,.
CC(=O)OCC1=C(C(=O)OC(C)(C)C)N2C(=O)[C@@H](NC(=O)Cc3ccccc3)[C@H]2SC1,.,0.723,.,1.5,-5.2,.,.,.
COc1ccc(C2C=CCN(C(=O)C3CCCCC3)CC(=O)N2Cc2ccc(F)cc2)cc1 (stereo not drawn),.,0.69,.,.,.,.,.,.
CN1CCN(c2ccccc2NC(=O)c2ccc([N+](=O)[O-])o2)CC1,25.5*,0.562,26.5*,.,-6.3,101.3*,11.5*,37.6*
CCOC(=O)[C@@H]1[C@H]2COc3cc(OC)ccc3[C@@H]2N2C(=O)N(c3ccc(C(F)(F)F)cc3)C(=O)[C@@]12C,0.7,.,1.8,3.4,1.6,.,.,.
N#CC(C(=O)Oc1ccccc1)=C1C=CC=CN1,.,0.667,.,.,.,.,.,.
